Gal4-VP16 FLuc: counter-screen for ROR gamma inhibitors: Gal4-VP16 reporter. Drosophila S2 Gal4-VP16 UAS-luciferase, luminescence, 20 h. Potency, µM (titrated, usually from 53.6 µM), without a hit: top-dose activity, negative = inhibition, actives largely listed as inhibitors. 310,000 compounds, 3.5% hits. AID 2546;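 also: Gal4-VP16 expression switched on by copper sulfate through the metallothionein promoter; % is scaled to controls: 0 for no effect and ±100 for the full control effect; nearly all actives have a fitted effect of over 50% in size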
MCF10A rereplic: DNA re-replication induction in MCF 10a cells. MCF 10A DNA re-replication, Hoechst nuclear intensity, 48 h. Potency, µM (top dose mostly 46.1 µM), inactives show at the top dose activity, positive = re-replication, hits mostly activators. AID 624296. 350,000 compounds, 2.9% hits; also: % of control where 0% means no effect; nearly all actives have a fitted effect of over 50% in size
RORgamma inh: ROR gamma (mouse) transcription inhibition | P51450 | AID 2551 | Potency, µM (top dose mostly 53.6 µM), for the others: at the top dose activity change, negative = inhibition, hits mostly inhibitors | 310,000 compounds, 5.4% hits | Drosophila S2 Gal4-RORgamma UAS-luciferase reporter, 20 h; also: % is scaled to controls: 0 for no effect and ±100 for the full control effect; nearly all actives have a fitted effect of over 60% in size
Target sequence (P51450 whole entry, looked up, the tested form may be a part): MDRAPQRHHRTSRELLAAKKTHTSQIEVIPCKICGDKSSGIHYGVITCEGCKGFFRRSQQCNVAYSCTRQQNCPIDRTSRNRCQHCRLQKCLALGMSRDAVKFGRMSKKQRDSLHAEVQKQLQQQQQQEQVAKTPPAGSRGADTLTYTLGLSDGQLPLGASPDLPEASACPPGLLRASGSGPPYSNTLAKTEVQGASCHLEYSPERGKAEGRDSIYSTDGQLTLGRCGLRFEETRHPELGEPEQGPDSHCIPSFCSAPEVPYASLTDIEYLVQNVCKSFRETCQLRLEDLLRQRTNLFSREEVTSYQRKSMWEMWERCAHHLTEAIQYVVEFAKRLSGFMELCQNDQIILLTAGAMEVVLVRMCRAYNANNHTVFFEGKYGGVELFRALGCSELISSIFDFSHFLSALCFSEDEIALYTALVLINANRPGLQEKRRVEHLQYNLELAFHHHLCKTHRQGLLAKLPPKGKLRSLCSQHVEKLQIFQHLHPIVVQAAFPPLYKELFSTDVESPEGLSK
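Stable Schneider cell line, Gal4 DNA-binding domain fused to ROR gamma, UAS-luciferase. Cmpd 1 hr RT → CuSO4 700 uM final → 20 hr RT → luciferase reagent 10 min → luminescence.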
KB-3-1 tox: KB-3-1 parental cell cytotoxicity; Potency, µM (doses to about 46.1 µM), actives largely listed as cytotoxic; AID 1347075; 400,000 compounds, 1.4% hits; KB-3-1 viability, CellTiter-Glo ATP luminescence, 72 h; also: % is scaled to controls: 0 for no effect and ±100 for the full control effect; nearly all actives have a fitted effect of over 60% in size
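Parental KB-3-1 adenocarcinoma cells in phenol-red-free DMEM with 10% FBS were pin-treated with compounds at several concentrations, incubated 72 h at 37 °C, and viability read by CellTiter-Glo luminescence; concentration-effect curves were fitted after normalization.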
KB-V1 MDR tox: kills drug-selected multidrug resistant KB-V1 cells | KB-V1 MDR cells viability, CellTiter-Glo, 72 h | Potency, µM (titrated, usually from 46.1 µM), usual class: cytotoxic | 400,000 compounds, 3.4% hits; also: % is scaled to controls: 0 for no effect and ±100 for the full control effect; nearly all actives have a fitted effect of over 60% in size
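Potencies derive from concentration-effect curves fitted to normalized luminescence (CellTiter-Glo) of KB-V1 cells treated for 72 h at 37 degrees C in phenol-red-free DMEM containing 10% FBS.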
SW480 rereplic: inducers of DNA re-replication in SW480 colon cancer cells. SW480 DNA re-replication, Hoechst DNA content imaging, 48 h. Potency, µM (series often up to 46.1 µM), without a hit: at the highest dose re-replication activation, hits mostly activators. 340,000 compounds, 1.8% hits; also: % of control where 0% means no effect; nearly all actives have a fitted effect of over 55% in size
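Image-based read-out: total Hoechst fluorescence of nuclei (405 nm excitation, 500-530 nm emission), with hits raising the fraction of high-intensity nuclei. SW480 colon cells incubated 48 hr with compounds at 37 C.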
Active calls of the source: *; i = inactive; ? = inconclusive; / = not tested or not shown; [ ] = dose if it differs, or a comment. In the library only some 10% were active in any assay of this set; here they are far more common. Calls follow the shape of the dose curve; as a rule, active = well fitted curve in the direction sought with a large enough effect; inconclusive = small, poorly fitted or top-dose-only effect, or another doubt; inactive = no such curve, though single readings can be large; an effect the other way counts as inactive or inconclusive. Potency is read from the fitted curve at half-maximal effect.

SMILES	Gal4-VP16 FLuc	MCF10A rereplic	RORgamma inh	KB-3-1 tox	KB-V1 MDR tox	SW480 rereplic
O=C(Nc1ccc(-c2nnc3n2CCCCC3)cc1)c1ccco1	-4%	10%	-2%	i	?	4%
COc1cc(SC)ccc1C(=O)Nc1ccccn1	10µM*	8%	8.9µM*	i	i	0%
O=C(Nc1c2c(nn1-c1ccc(Cl)cc1)CS(=O)(=O)C2)c1cccc(Cl)c1	/	/	/	i	?	/
CC(=O)c1ccc(NC(=O)COCc2cc(-c3ccco3)on2)cc1	/	/	/	i	i	/
CCOc1cc(NC(=S)NCCc2ccccc2)c(OCC)cc1NC(C)=O	-18%	5%	11µM*	i	i	6%
CC(=O)O[C@@H]1C[C@H]2C(C)(C)C(=O)C=C[C@]2(C)[C@H]2CC[C@@]3(C)[C@H](c4ccoc4)OC(=O)[C@H]4O[C@]43[C@@]21C	-11%	?	?	?	?	4.1µM*
COc1ccc(C(=O)Nc2nc3ccccc3[nH]2)cc1S(=O)(=O)N1CCOCC1	-8%	7%[9.22 µM]	?	i	?	?
CCCC(=O)O[C@]1(C(=O)COC(C)=O)CC[C@H]2C3C[C@H](F)C4=CC(=O)C=CC4(C)[C@@]3(F)[C@@H](O)CC21C (some centres undefined)	1%	0%	-25%	/	/	9%
CCOC(=O)c1c(C)[nH]c(C(=O)COC(=O)CNS(=O)(=O)c2ccc(C)cc2)c1C	/	-2%	/	i	4.6µM*	-3%
CC1(C)C(=O)C=C[C@@]2(C)C1C=C[C@@]1(C)C2CC[C@@]2(C)C(c3ccoc3)OC(=O)C3OC312 (some centres undefined)	6%	/	7.1µM*	/	/	/
O=c1c2ccccc2nc2sc(Nc3cccc(N4CCNCC4)c3)nn12	/	/	/	?	i	/
CCC1CCCCN1C(=O)COC(=O)c1cc(=O)[nH]c2ccccc12 (centres undefined)	/	0%	/	i	18µM*	-5%
CCCCn1c(-c2csc3c2CCCC3)n[nH]c1=S	?	20%	3.5µM*	i	21µM*	1%
C/C(=N\NC(=S)NCc1ccccc1)c1ccc(C)o1	7.1µM*	?	2.2µM*	i	i	26%
CC(C)[C@H](NC(=O)C1(c2ccccc2)CCN(C(=O)OC(C)(C)C)CC1)C(=O)O	3%	1%	14%	i	i	0%
COC(=O)/C=C/c1ccccc1S(=O)(=O)NC(C)C	/	/	/	i	i	/
Cc1ccc(NC(=O)CN2C(=S)NC(C)(C)CC2C)cc1Cl (centres undefined)	?	4%	14µM*	i	?	-3%
Cc1cc(S(=O)(=O)NC2CCCCC2)ccc1OCC(=O)NCc1ccccn1	/	19%	-35%[0.365 µM]	i	18µM*	28%
Nc1cccc2c1C(=O)N(C(=O)/C=C/c1ccc(F)cc1)C2=O	-2%	?	13µM*	i	?	?
Cc1ccc(NC(=O)N(Cc2nc3ccccc3c(=O)[nH]2)Cc2cccs2)cc1	-29%	-1%	?	i	i	-7%
O=C(NC(NC(=S)N1CCOCC1)C(Cl)(Cl)Cl)c1cccc2ccccc12 (centres undefined)	-1%	14%	15%[10 µM]	i	16µM*	-7%
CO[C@H]1COC(=O)[C@H]2CCCN2C(=O)[C@@H](C)COC(=O)C/C=C\[C@@H]1C	-10%[10 µM]	/	1%[10 µM]	/	/	/
COc1cc(C2c3cc4c(cc3OC(Nc3ccc(C(=O)O)cc3)C2C)OCO4)cc(OC)c1OC (centres undefined)	/	1.3µM*	/	0.18µM*	i	0.65µM*
c1ccc(-c2csc(NC3=NCCCCC3)n2)cc1	6%	-24%	-14%	i	i	-2%
COC(=O)c1cc(OC)c(OC)cc1N1C(=O)CCCC1=O	3%	-4%	15%	i	i	-5%
